The results in this text go back to PubChem BioAssay (NCI).

SMILES strings stand for the structures. This is part of a sample that, as a whole, favours compounds with a hit. Of some 83,000 tested, about 20% had one in any assay.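 Results are percent growth after 48 hours of single-concentration exposure. 100 means growth as in untreated cells, lower positive values show inhibition; negative values down to -100 show cell death.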 Values without a mark were called inactive. The source made the active and inactive calls. How the source made its calls: active means growth percent below 10; inactive means the rest.

The test system of the first test is SNB-19 CNS. The test can be described thus: NCI-60 one-dose screen, 48 h (100 = growth as untreated, 0 = no growth, -100 = all killed). The following applies: 10 µM unless noted.
As to `COC(=O)c1ccc2c(c1)nc(-c1ccc(O)c(OC)c1)n2-c1cc(C(C)(C)C)[nH]n1`, the growth was 101%.
Consider `Cc1nc(N)[nH]c(=O)c1C`, for which the growth is 95.4%.
For the compound `O=C1/C(=C/c2ccc([N+](=O)[O-])o2)Oc2ccc(Cl)cc21`, the growth was 91.9%.
In the case of `O=[N+]([O-])c1ccc2c(c1)S(=O)c1cc([N+](=O)[O-])ccc1N2`, the growth was 109%.
Regarding `Clc1ccc2nc(Cl)c3ccccc3c2c1`, the growth is 53.2%.
Regarding `CC(=O)Oc1ccc(C23c4ccccc4C2(OC(C)=O)c2cc(OC(C)=O)ccc23)cc1` (centres undefined), the growth is 65.9%.
In the case of `Nc1ccc2c(c1)/C(=N/O)c1cc([N+](=O)[O-])ccc1-2`, the growth was 81.4%.
Consider `CN1CCCC1c1cccnc1` (centres undefined), for which the growth is 105%.
Still for that read-out and setting: then `COc1ccc(-c2cnnn2-c2cc(OC)c3c(c2)OCO3)cc1`, with 39.4%; and `Cc1nn(-c2ccc(Br)cc2)c2nc3c(nc12)C(=O)C(=O)c1ccccc1-3`, with 92.5%; and `Cn1cc(-c2csc(-c3cn(C)c4ncccc34)n2)c2cc(Br)cnc21`, with 98.5%.
Regarding `OC(Cc1cccnc1)c1ccccc1` (centres undefined), the growth was 98.9%.
Still for that read-out and setting: then `C/C(=N/N=C(N)N)c1ccc(Cl)cc1`, with 92.6%; and `Cc1nn(-c2ccccc2)c2nc3c(nc12)C(=O)CCC3`, with 104%.
As for `C[n+]1ccc(C#N)c2ccccc21`, the growth is 109%.
For `CCCCCCCC/C=C/CCCCCCCC1=NC(C)(C)CN1CC(C)O` (centres undefined), the growth is 72.3%.
Still for that read-out and setting: then `O=C1Nc2ccccc2C12Nc1cc(Cl)ccc1S2` (centres undefined), with 94%; and `CCC(CC)NCCCCCNc1cc(OC)cc2cccnc12`, with 91.1%; and `CCC(CCC(C)C1CCC2C3CC=C4CC(O)CCC4(C)C3CCC12C)C(C)C` (centres undefined) (tested in a mixture with another compound), with 98.6%.
Turning to `Cc1nn(-c2ccc(Cl)cc2)c2nc3c(nc12)c(=O)oc1ccccc13`, the growth was 100%.
Turning to `Cc1cc(NC(=O)c2ccc(N)cc2)ccc1N=Nc1ccc2c(O)c(N=Nc3ccc(Cl)c(S(=O)(=O)O)c3)c(S(=O)(=O)O)cc2c1`, the growth is 105%.
As for `CN(C)c1nc(-c2ccco2)n2nc(-c3ccco3)cc2n1`, the growth was 98.9%.
As for `C[C@]12C[C@H](O)[C@H]3[C@@H](CCC4=CC(=O)CC[C@@]43C)[C@@H]1CC[C@@H]2C(=O)CO`, the growth is 95.6%.
Regarding `Cn1c(N)c(N=O)c(=O)[nH]c1=O`, the growth was 105%.
As for `Nc1nc(SCc2ccccc2Cl)c(-c2ccccc2)c(SCc2ccccc2Cl)n1`, the growth is 116%.
With `O=C(CSCC(=O)N/N=C/c1ccccc1O)N/N=C\c1ccccc1O`, the growth is 31.2%.
Take `O=C(O)C(=O)O`: the growth was 91.7%.
Take `Cc1nn(-c2ccccc2)c2ncc3c(c12)C(=O)N(Cc1ccccc1)C3=O`: the growth is 47.9%.
Consider `Cc1ccc(NC(=O)COC(=O)c2ccc(S(=O)(=O)N3CCCCCC3)cc2)cc1`, for which the growth is 33.4%.
Still for that read-out and setting: then `Cc1ccc2c(c1)C(=O)/C(=C/c1ncc([N+](=O)[O-])n1C)O2`, with 11.8%; and `CC1CC(C)/C(=N/NC(N)=O)C(C(O)CC2CCC(=O)NC2=O)C1` (centres undefined), with 31.4%; and `CCC(c1ccccc1)c1noc(CCN(CC)CC)n1` (centres undefined), with 105%.
On to `O=C1Cc2cc(CCn3cncn3)c(Cl)cc2N1`, for which the growth is 74.4%.
Turning to `Cc1nn(-c2ccccc2)c2nc(Cl)c(/C=C/C(=O)c3ccccc3)c(-c3ccccc3)c12`, the growth was 98.9%.
Same read-out and setting: then `COc1ccc(/C=C2\NC(=S)NC2=O)cc1`, with 109%.
`Cn1cc(-c2csc(-c3c[nH]c4ncccc34)n2)c2cc(F)cnc21`: the growth is 89%.
For `O=C1NC(=O)/C(=C\c2ccccc2)C2=C1CCCC2`, the growth is 88%.

A further test relates to U251 CNS. The test is described as above. Particulars: 10 µM unless noted.
Take `COC(=O)c1ccc2c(c1)nc(-c1ccc(O)c(OC)c1)n2-c1cc(C(C)(C)C)[nH]n1`: the growth is 93.3%.
For `Cc1nc(N)[nH]c(=O)c1C`, the growth was 95.4%.
With `O=C1/C(=C/c2ccc([N+](=O)[O-])o2)Oc2ccc(Cl)cc21`, the growth is 50.2%.
In the case of `O=[N+]([O-])c1ccc2c(c1)S(=O)c1cc([N+](=O)[O-])ccc1N2`, the growth was 105%.
As to `Clc1ccc2nc(Cl)c3ccccc3c2c1`, the growth is 20.2%.
Still for that read-out and setting: then `CC(=O)Oc1ccc(C23c4ccccc4C2(OC(C)=O)c2cc(OC(C)=O)ccc23)cc1` (centres undefined), with 9.83% (active); and `Nc1ccc2c(c1)/C(=N/O)c1cc([N+](=O)[O-])ccc1-2`, with 66.7%.
For `CN1CCCC1c1cccnc1` (centres undefined), the growth is 97.1%.
In the case of `COc1ccc(-c2cnnn2-c2cc(OC)c3c(c2)OCO3)cc1`, the growth was 3.74% (active).
Same read-out and setting: then `Cc1nn(-c2ccc(Br)cc2)c2nc3c(nc12)C(=O)C(=O)c1ccccc1-3`, with 103%; and `Cn1cc(-c2csc(-c3cn(C)c4ncccc34)n2)c2cc(Br)cnc21`, with 87.9%.
For the compound `OC(Cc1cccnc1)c1ccccc1` (centres undefined), the growth is 98.1%.
With `C/C(=N/N=C(N)N)c1ccc(Cl)cc1`, the growth was 89.4%.
With `Cc1nn(-c2ccccc2)c2nc3c(nc12)C(=O)CCC3`, the growth was 102%.
Same read-out and setting: then `C[n+]1ccc(C#N)c2ccccc21`, with 104%.
Same read-out and setting: then `CCCCCCCC/C=C/CCCCCCCC1=NC(C)(C)CN1CC(C)O` (centres undefined), with -17% (active).
Still for that read-out and setting: then `O=C1Nc2ccccc2C12Nc1cc(Cl)ccc1S2` (centres undefined), with 98.5%; and `CCC(CC)NCCCCCNc1cc(OC)cc2cccnc12`, with 86.5%.
As to `CCC(CCC(C)C1CCC2C3CC=C4CC(O)CCC4(C)C3CCC12C)C(C)C` (centres undefined) (tested in a mixture with another compound), the growth is 90.2%.
For the compound `Cc1nn(-c2ccc(Cl)cc2)c2nc3c(nc12)c(=O)oc1ccccc13`, the growth was 93.9%.
As for `Cc1cc(NC(=O)c2ccc(N)cc2)ccc1N=Nc1ccc2c(O)c(N=Nc3ccc(Cl)c(S(=O)(=O)O)c3)c(S(=O)(=O)O)cc2c1`, the growth was 68.7%.
With `CN(C)c1nc(-c2ccco2)n2nc(-c3ccco3)cc2n1`, the growth was 88.9%.
In the case of `C[C@]12C[C@H](O)[C@H]3[C@@H](CCC4=CC(=O)CC[C@@]43C)[C@@H]1CC[C@@H]2C(=O)CO`, the growth is 93.5%.
Consider `Cn1c(N)c(N=O)c(=O)[nH]c1=O`, for which the growth was 95.9%.
`Nc1nc(SCc2ccccc2Cl)c(-c2ccccc2)c(SCc2ccccc2Cl)n1`: the growth was 86.9%.
With `O=C(CSCC(=O)N/N=C/c1ccccc1O)N/N=C\c1ccccc1O`, the growth was 26.8%.
On to `O=C(O)C(=O)O`, for which the growth is 90%.
Still for that read-out and setting: then `Cc1nn(-c2ccccc2)c2ncc3c(c12)C(=O)N(Cc1ccccc1)C3=O`, with 8.03% (active); and `Cc1ccc(NC(=O)COC(=O)c2ccc(S(=O)(=O)N3CCCCCC3)cc2)cc1`, with 104%.
As for `Cc1ccc2c(c1)C(=O)/C(=C/c1ncc([N+](=O)[O-])n1C)O2`, the growth was -19% (active).
Still for that read-out and setting: then `CC1CC(C)/C(=N/NC(N)=O)C(C(O)CC2CCC(=O)NC2=O)C1` (centres undefined), with 35.1%; and `CCC(c1ccccc1)c1noc(CCN(CC)CC)n1` (centres undefined), with 98.1%; and `O=C1Cc2cc(CCn3cncn3)c(Cl)cc2N1`, with 73.4%.
On the same count and under the same terms, then `Cc1nn(-c2ccccc2)c2nc(Cl)c(/C=C/C(=O)c3ccccc3)c(-c3ccccc3)c12`, with 104%; and `COc1ccc(/C=C2\NC(=S)NC2=O)cc1`, with 102%.
As for `Cn1cc(-c2csc(-c3c[nH]c4ncccc34)n2)c2cc(F)cnc21`, the growth was 83.3%.
As to `O=C1NC(=O)/C(=C\c2ccccc2)C2=C1CCCC2`, the growth is 2.63% (active).
